The list is not random: actives were taken first. Their share in the collection is about 21%.
Pf growth 48h: P. falciparum growth inhibition at 48 hours (one generation) | hit rate 5.9% among 310,000 | Potency, µM (series often up to 28.7 µM), for the others: top-dose activity change, negative = inhibition, hits mostly inhibitors | AID 504832 | P. falciparum luciferase growth in erythrocytes, 48 h; active = well fitted inhibition curve with a large enough effect; inconclusive = small, poorly fitted or top-dose-only effect, or another doubt; inactive = no such curve, though single readings can be large or run the other way; also: potency is read from the fitted curve at half-maximal effect; % is scaled to controls: 0 for no effect and ±100 for the full control effect
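Luciferase-expressing parasites in RBCs, 2% Hct / 0.1% parasitemia final; RPMI 1640 + 0.5% Albumax; 37 C, 5% CO2, one generation; luminescence read-out, lower signal = inhibition.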
Pf growth 96h: P. falciparum growth inhibition at 96 hours; P. falciparum luciferase reporter growth, 96 h; Potency, µM (highest dose often 28.7 µM), without a hit: at the highest dose activity change, negative = inhibition, actives largely listed as inhibitors; hit rate 6.9% among 320,000; AID 504834; active = well fitted inhibition curve with a large enough effect; inconclusive = small, poorly fitted or top-dose-only effect, or another doubt; inactive = no such curve, though single readings can be large or run the other way; also: potency is read from the fitted curve at half-maximal effect; % is scaled to controls: 0 for no effect and ±100 for the full control effect
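Infected RBCs, 2% Hct / 0.05% parasitemia final; luciferase-reporter P. falciparum; cpd 96 h, 37 C, 5% CO2; luciferase detection reagent; luminescence.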
NS1 function inh: blocks influenza NS1 protein function; hit rate 0.4% among 270,000; Potency, µM (titrated, usually from 46.1 µM), for inactives: at the top dose activity, positive = more growth; AID 2326; also: potency is read from the fitted curve at half-maximal effect; actives are rising curves; nearly all actives have a fitted effect of over 50% in size
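A cell-based growth assay was used: compounds that relieve NS1-induced slow growth of budding yeast raise OD600. Assay medium was yeast nitrogen base with ammonium sulphate and -URA supplement, pH 6.0, with 2% galactose.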
Cycloheximide cs: counter-screen hit for Shiga toxin inhibitors, cycloheximide; cell reporter, cycloheximide protein synthesis inhibition counterscreen; max response, %; hit rate 12% among 300,000; AID 2314; in the data active = max response mostly above about 13%, no sharp cut-off; inactive = mostly below about 14%; also: read at 38.3 µM for the half of the compounds with a filed dose; 0% is about no effect
Shiga toxin inh: blocks Shiga toxin action in Vero cells; Vero cells, Shiga toxin protein synthesis inhibition reporter; inhibition, % at 38.7 µM; hit rate 9.2% among 290,000; AID 2315; in the data active = inhibition mostly above about 28%, no sharp cut-off; inactive = mostly below about 43%; also: 0% is about no effect
SARS PLP yeast: SARS-CoV PLP inhibition in yeast; Potency, µM (highest dose often 32.9 µM), without a hit: at the highest dose activity, positive = growth rescue, usual class: activators; AID 485353; hit rate 0.19% among 330,000; S. cerevisiae expressing SARS-CoV PLpro, growth rescue; also: potency is read from the fitted curve at half-maximal effect; 0% is about no effect; nearly all actives have a fitted effect of over 55% in size
The depositor's hits bear a star; [ ] = another dose, or the depositor's remark. Unless noted, calls follow the shape of the full dose curve.

Screening Cc1ccc(S(=O)(=O)CCC(O)c2ccc(Cl)cc2)cc1 (stereo unspecified) returned Pf growth 96h 13%, NS1 function inh -6%, Cycloheximide cs -1, Shiga toxin inh 2 and SARS PLP yeast -1%.
For CC(C(=O)NCc1cccnc1)c1ccc([N+](=O)[O-])cc1 (stereo unspecified) the results were Pf growth 48h 0%, Pf growth 96h -26%, NS1 function inh -9%, Cycloheximide cs 0, Shiga toxin inh -8 and SARS PLP yeast 0%.
Screening CN(CC(=O)Nc1ccc(F)cc1)C(=O)CSc1ncccn1 returned Pf growth 48h 19%, Pf growth 96h 41% and SARS PLP yeast 0%.
For CC1CCCCN1S(=O)(=O)c1ccc(NC(=O)c2cccs2)cc1 (stereo unspecified) the results were Pf growth 48h 15µM*, Pf growth 96h inconclusive, NS1 function inh -39%, Cycloheximide cs 13, Shiga toxin inh 37 and SARS PLP yeast -23%.
Screening Cc1ccc(C)c(NC(=O)c2cc(C)nc3ccccc23)c1 returned Pf growth 48h 30%, Pf growth 96h 2%, NS1 function inh -18%, Cycloheximide cs -1 and SARS PLP yeast -3%.
For COc1ccccc1OCCNC(=O)c1cc(SC)ccc1Cl the results were Pf growth 48h 12%, Pf growth 96h 30%, NS1 function inh -7%, Cycloheximide cs -3, Shiga toxin inh -9 and SARS PLP yeast 26%.
COc1ccc(NC(=O)C2CCCCC2)cc1S(=O)(=O)N1CCOCC1 was read as SARS PLP yeast -2%.
Screening Cc1cc(O)ccc1N/C=C/c1onc(C)c1[N+](=O)[O-] returned Pf growth 48h 459%, Pf growth 96h 207%, Cycloheximide cs 39*, Shiga toxin inh 64* and SARS PLP yeast -2%.
Screening CCC(C(=O)NCc1ccco1)N(C(=O)CNS(=O)(=O)c1ccccc1)C1CCCCC1 (stereo unspecified) returned Pf growth 96h 6.6µM*, NS1 function inh -1%, Cycloheximide cs 1, Shiga toxin inh -8 and SARS PLP yeast -12%.
Screening CCOc1ccc(/C=N/NC(=O)C(OC)c2ccccc2)cc1 (stereo unspecified) returned Pf growth 48h inconclusive, Pf growth 96h 9.3µM*, Cycloheximide cs 1, Shiga toxin inh -12 and SARS PLP yeast 4%.
`CC(C)=CC(=O)Nc1ccc(OCc2ccccc2)cc1` gave Pf growth 48h inconclusive, Pf growth 96h 0%, NS1 function inh -53%, Cycloheximide cs 53*, Shiga toxin inh 126* and SARS PLP yeast -4%.
For COC(=O)c1cccnc1NC(=S)NC1CCCCC1 the results were Pf growth 48h inconclusive, Pf growth 96h inconclusive, Cycloheximide cs -1, Shiga toxin inh -13 and SARS PLP yeast 3%.
For CCOn1c(=O)c(C)[n+]([O-])c2ccccc21 the results were Pf growth 48h -4%, Pf growth 96h inconclusive, NS1 function inh -2%, Cycloheximide cs -5, Shiga toxin inh 3 and SARS PLP yeast 11%.
For CC(Cl)c1cc(-c2ncc(C(F)(F)F)cc2Cl)no1 (stereo unspecified) the results were Pf growth 48h -18%, Pf growth 96h 25%, Cycloheximide cs 23*, Shiga toxin inh 84* and SARS PLP yeast 3%.
`Cc1cc(OCC(=O)NCC2CCC(C(=O)O)CC2)c2c(C)c(Cc3ccccc3)c(=O)oc2c1` (stereo unspecified) gave Pf growth 48h 12µM*, Pf growth 96h 3.3µM*, NS1 function inh 4%, Cycloheximide cs -4, Shiga toxin inh 11 and SARS PLP yeast -7%.
For c1ccc(-c2ccc(-c3cn4c(n3)CCC4)cc2)cc1 the results were Pf growth 96h 27%, NS1 function inh -37%, Cycloheximide cs 37*, Shiga toxin inh 58* and SARS PLP yeast -11%.
`O=[N+]([O-])c1ccc(SCCc2ccccn2)cc1` gave Pf growth 48h 19%, Pf growth 96h 17%, NS1 function inh -1%, Cycloheximide cs 21*, Shiga toxin inh 50* and SARS PLP yeast -3%.
Screening COc1ccc(NC(=O)CN2CCC3(O)CCCCC3C2c2cc(OC)ccc2OC)cc1 (stereo unspecified) returned Pf growth 48h inconclusive, Pf growth 96h inconclusive, NS1 function inh -7%, Cycloheximide cs 2, Shiga toxin inh -10 and SARS PLP yeast 9%.
For CCc1nnc(NC(=O)C(c2ccccc2)c2ccccc2)s1 the results were Pf growth 48h inconclusive, Pf growth 96h inconclusive, NS1 function inh 3%, Cycloheximide cs -4, Shiga toxin inh -3 and SARS PLP yeast -2%.
For Cc1ccccc1-c1nnc(SCc2ccccc2)o1 the results were Pf growth 48h 130%, Pf growth 96h 48%, NS1 function inh -60%, Cycloheximide cs 32*, Shiga toxin inh 84* and SARS PLP yeast -17%.
`CCc1ccc(NC(=O)CCC(=O)N2CCSc3ccccc32)cc1` gave Pf growth 48h -4%, Pf growth 96h -12%, NS1 function inh -51%, Cycloheximide cs 2, Shiga toxin inh -4 and SARS PLP yeast -7%.
For CSc1nc(-c2ccccc2)c(C#N)c(=O)[nH]1 the results were Pf growth 48h 80%, Pf growth 96h 48%, NS1 function inh -5%, Cycloheximide cs -4, Shiga toxin inh -10 and SARS PLP yeast -1%.
Screening O=C(NCCO)c1ccc(Cl)cc1 returned NS1 function inh -11%.
COC(=O)CCC(=O)OC1(C)C(=O)C=C2C=C(C3CC3)N(Cc3ccc4c(c3)OCO4)C=C2C1=O (stereo unspecified) was read as Pf growth 48h inconclusive, Pf growth 96h 13µM*, NS1 function inh 1%, Cycloheximide cs -1, Shiga toxin inh -5 and SARS PLP yeast 1%.
Screening COc1ccc(C(=O)/C=C/c2cn(CC(O)CN(CC(C)C)CC(C)C)c3ccccc23)cc1OC (stereo unspecified) returned Cycloheximide cs 21 and Shiga toxin inh 19.
Screening Fc1ccc(-c2ccc(CNCc3ccccn3)o2)cc1 returned Pf growth 48h 47%, Pf growth 96h -17%, NS1 function inh -1%, Cycloheximide cs 25* and SARS PLP yeast 0%.
CSc1ccc(C(=O)C2CCCN(S(=O)(=O)N(C)C)C2)cc1 (stereo unspecified) was read as Pf growth 48h 2%, Pf growth 96h 24%, NS1 function inh -5%, Cycloheximide cs 0, Shiga toxin inh -1 and SARS PLP yeast -1%.
`COc1ccc(CNC(=O)C(C)OC(=O)CCN2C(=O)C3CC=CCC3C2=O)cc1` (stereo unspecified) gave Pf growth 48h inconclusive, Pf growth 96h inconclusive and SARS PLP yeast -3%.
For CCC(Sc1nnc(C)c(=O)[nH]1)C(=O)Nc1cccc2ccccc12 (stereo unspecified) the results were Pf growth 48h 4%, Pf growth 96h 18%, NS1 function inh 3%, Cycloheximide cs -1, Shiga toxin inh -9 and SARS PLP yeast -3%.
COc1cccc(NC(=O)Nc2ccccc2SC)c1 was read as Pf growth 48h 30%, Pf growth 96h 4%, NS1 function inh -10%, Cycloheximide cs 37*, Shiga toxin inh 84* and SARS PLP yeast -2%.
Screening CCN(CCn1cccn1)Cc1cn[nH]c1-c1ccc(-c2ccccc2)cc1 returned Pf growth 48h 2.9µM*, Pf growth 96h -2%, NS1 function inh 4%, Cycloheximide cs 11, Shiga toxin inh 42 and SARS PLP yeast -2%.
